The values that follow come from the OligoGym collection.
Also: reference of the scale not given here.

The first assay has as its target BARX2. Description: pooled miR-30 sensor sort-seq; sequence = guide strand. As to conditions: shRNA.
TCAGCTTCAATCTCTTCTGATG displayed a sensor-assay potency score (higher = more potent) of -1.18.
On the same count and under the same terms, next, TTCTCTTCAGCTTCAATCTCTT: -0.0921; TTAAGAACCATTTTCTTCCATT: -0.688.
Regarding TTTAAGAACCATTTTCTTCCAT, the sensor-assay potency score (higher = more potent) was determined as 0.594.
Same read-out and setting: the value for TAATCGCAGGTCTCCTTGGAGA was -1.07; that for TCGTCGATCATGAAAGTCTTGT was -0.832; that for TGCTTCACAGAGCTCCTCCTGC was -0.821.
Same read-out and setting: the value for TCAATCTCTTCTGATGTGGGGA was 0.111.

A further assay concerns the target BAX. The assay is described as above. As to conditions: shRNA.
AATCATCCTCTGCAGCTCCATG registered a sensor-assay potency score (higher = more potent) of -1.42.
Same read-out and setting: the value for TTGCCGTCAGAAAACATGTCAG was -0.725; that for TAGAAAAGGGCGACAACCCGGC was -0.132.
Same read-out and setting: the value for TGCGCTTGAGACACTCGCTCAG was 0.0222; that for TTGAGCACCAGTTTGCTGGCAA was 0.213; that for ATGATCTGCTCAGAGCTGGTGG was -1.15.
Same read-out and setting: next, ATGCGCTTGAGACACTCGCTCA: -1.61; TTACTGTCCAGTTCGTCCCCGA: -0.0654.
For TCGGAAAAAGACCTCTCGGGGG, the sensor-assay potency score (higher = more potent) is -0.669.
On the same count and under the same terms, the value for TTCTTGGTGGACGCATCCTGAG was -1.72; that for AACATGTCAGCTGCCACTCGGA was -1.25; that for TTGGATCCAGCCCAACAGCCGC was -1.52.
The same measure, in the same setting: the value for AAACATGTCAGCTGCCACTCGG was -0.504; that for TCTTGGTGGACGCATCCTGAGG was -1.92; that for TTCATGATCTGCTCAGAGCTGG was 0.0889.
The same measure, in the same setting: next, TGATGGTTCTGATCAGTTCCGG: -0.352; TCGATCCTGGATGAAACCCTGA: -0.785.
Turning to TAGGAGAGGAGGCCGTCCCAAC, the sensor-assay potency score (higher = more potent) is -1.61.
On the same count and under the same terms, the value for TACTGTCCAGTTCGTCCCCGAT was -0.951; that for ATCAGTTCCGGCACCTTGGTGC was -0.369.
Same read-out and setting: next, TTGAGACACTCGCTCAGCTTCT: -0.529.
On the same count and under the same terms, the value for TCATGATCTGCTCAGAGCTGGT was -1.61.

The target in another assay is BBC3. The assay is described as above. The note with it: shRNA.
For the sequence TCCGCCGCTCGTACTGTGCGTT, the sensor-assay potency score (higher = more potent) is -1.32.
As to TGCGTTGAGGTCGTCCGCCATC, the sensor-assay potency score (higher = more potent) was -1.7.
The same measure, in the same setting: next, TGCTCCGCCAGCGAGAGCGAGG: -2.06.
In turn, TGTGCGTTGAGGTCGTCCGCCA had a sensor-assay potency score (higher = more potent) of -0.785.
TTGAGGTCGTCCGCCATCCGCC displayed a sensor-assay potency score (higher = more potent) of -1.67.
On the same count and under the same terms, next, TGCTCCTCTTGTCTCCGCCGCT: -1.11.
On the same count and under the same terms, the value for TCGTACTGTGCGTTGAGGTCGT was 0.393; that for TACAGGACCCTCCAGGGTGAGG was -1.57; that for TTGTACAGGACCCTCCAGGGTG was -1.05.
The same measure, in the same setting: next, TACAGTATCTTACAGGCTGGGC: -0.231.
